“And” between values parts separate entries of the source, which are not always exact repeats. Identical values can stand only once. Results filed as inconclusive are left out. Entries that show only a call come without a potency. More than one record can exist for a structure, and the calls need not agree. The source made the active and inactive calls. Calls follow the shape of the dose curve; as a rule, active = well fitted curve in the direction sought with a large enough effect; inconclusive = small, poorly fitted or top-dose-only effect, or another doubt; inactive = no such curve, though single readings can be large; an effect the other way counts as inactive or inconclusive.
Key:
MKL-1 = assay: qHTS assay to identify novel small-molecules to repurpose for Merkel cell carcinoma treatment (AID 1296009); conditions: MCC and control cell lines, CellTiter-Glo viability, 72 h; series mostly up to 46 µM; also: nearly all actives have a fitted effect of over 60% in size
How it was run: (§1)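 Viability readout: ATP luminescence (CellTiter-Glo) after 72 hr drug exposure at 37 degree celsius. Dose-response format was 8 points for NPC and 11 points for MIPE; data normalized to in-plate controls.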

MKL-2 = assay: as above; conditions: MCC and control cell lines, CellTiter-Glo viability, 72 h; series mostly up to 46 µM
How it was run: as §1

UISO = assay: as above; conditions: MCC and control cell lines, CellTiter-Glo viability, 72 h; series mostly up to 46 µM
How it was run: as §1

WaGa = assay: as above; conditions: MCC and control cell lines, CellTiter-Glo viability, 72 h; series mostly up to 46 µM
How it was run: as §1

C33A = assay: Primary qHTS to identify gynecologic anti-cancer compounds using libraries of approved drugs and bioactive compounds (AID 1345084); conditions: Gynecologic cancer cell panel viability, ATPlite luminescence, 48 h; series mostly up to 57.5 µM; also: nearly all actives have a fitted effect of over 55% in size
How it was run: (§2)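 In this quantitative HTS, cell killing is estimated from loss of ATP-dependent luciferase light. Cells see five compound concentrations over a 48 h exposure.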

CAOV3 = assay: as above; conditions: Gynecologic cancer cell panel viability, ATPlite luminescence, 48 h; series mostly up to 57.5 µM
How it was run: as §2

CASKI = assay: as above; conditions: Gynecologic cancer cell panel viability, ATPlite luminescence, 48 h; series mostly up to 57.5 µM
How it was run: as §2

Es-2 = assay: as above; conditions: Gynecologic cancer cell panel viability, ATPlite luminescence, 48 h; series mostly up to 57.5 µM
How it was run: as §2

HeLa = assay: as above; conditions: Gynecologic cancer cell panel viability, ATPlite luminescence, 48 h; series mostly up to 57.5 µM
How it was run: as §2

Hek293T = assay: as above; conditions: Gynecologic cancer cell panel viability, ATPlite luminescence, 48 h, control line for the selectivity index; series mostly up to 57.5 µM
How it was run: as §2

JEG-3 = assay: as above; conditions: Gynecologic cancer cell panel viability, ATPlite luminescence, 48 h; series mostly up to 57.5 µM
How it was run: as §2

OV90 = assay: as above; conditions: Gynecologic cancer cell panel viability, ATPlite luminescence, 48 h; series mostly up to 57.5 µM
How it was run: as §2

PA-1 = assay: as above; conditions: Gynecologic cancer cell panel viability, ATPlite luminescence, 48 h; series mostly up to 57.5 µM
How it was run: as §2

SKOV3 = assay: as above; conditions: Gynecologic cancer cell panel viability, ATPlite luminescence, 48 h; series mostly up to 57.5 µM
How it was run: as §2

Tov-21-G = assay: as above; conditions: Gynecologic cancer cell panel viability, ATPlite luminescence, 48 h; series mostly up to 57.5 µM
How it was run: as §2

Tov112D = assay: as above; conditions: Gynecologic cancer cell panel viability, ATPlite luminescence, 48 h; series mostly up to 57.5 µM
How it was run: as §2

[1] = Drug repurposing screens with cells derived from glioblastoma tumor samples (AID 1345199); conditions: GBM patient neurospheres viability, ATP luminescence, 48 h; also: nearly all actives have a fitted effect of over 40% in size
How it was run: (§3)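 Primary testing used CD133+ neurospheres from four GBM patients, seven concentrations, 48 h exposure and ATP-based viability; confirmation added three slower-growing patient lines.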

astro = assay: as above; conditions: viability, ATP luminescence, 48 h; series mostly up to 45.9 µM
How it was run: as §3

[2] = at 46.1 µM (top of the series), tumour line C
[3] = at 45.9 µM (top of the series), tumour line B
[4] = at 45.9 µM (top of the series), tumour line D
[5] = at 20 µM (top of the series), tumour line C
[6] = at 21.2 µM (top of the series), tumour line B
[7] = at 21.2 µM (top of the series), tumour line D
[8] = at 21.3 µM (top of the series), tumour line A
[9] = at 46 µM (top of the series), tumour line A
Potency is read from the fitted curve at half-maximal effect.

Clc1ccc(C(c2ccccc2Cl)C(Cl)Cl)cc1 (centres undefined)
Potency (MKL-1): inactive
Potency (MKL-2): inactive
Potency (UISO): inactive
Potency (WaGa): inactive
Potency (C33A): inactive
Potency (CAOV3): inactive
Potency (CASKI): inactive
Potency (Es-2): inactive
Potency (HeLa): inactive
Potency (Hek293T): inactive
Potency (JEG-3): inactive
Potency (OV90): inactive
Potency (PA-1): inactive
Potency (SKOV3): inactive
Potency (Tov-21-G): inactive
Potency (Tov112D): inactive
activity, negative = cell killing [1, 2]: 32.2% (inactive)
Potency ([1]; tumour line A): 22.4 µM (active)

Nc1ccn([C@H]2CC[C@@H](CO)O2)c(=O)n1
Potency (MKL-1): inactive
Potency (MKL-2): inactive
Potency (UISO): inactive
Potency (WaGa): inactive
Potency (C33A): inactive
Potency (CAOV3): inactive
Potency (CASKI): inactive
Potency (Es-2): inactive
Potency (HeLa): inactive
Potency (Hek293T): inactive
Potency (JEG-3): inactive
Potency (OV90): inactive
Potency (PA-1): inactive
Potency (SKOV3): inactive
Potency (Tov-21-G): inactive
Potency (Tov112D): inactive
activity, negative = cell killing [1, 3]: -3.23% (inactive)
activity, negative = cell killing [1, 4]: -22.8% (inactive)
activity, negative = cell killing [1, 2]: -9.64% (inactive)
Potency (astro): inactive

CC1(CN2CCC(n3c(=O)[nH]c4ccccc43)CC2)OCc2ccccc2-n2cccc21 (centres undefined)
Potency (MKL-1): inactive
Potency (MKL-2): inactive
Potency (UISO): inactive
Potency (WaGa): inactive
Potency (C33A): inactive
Potency (CAOV3): inactive
Potency (CASKI): inactive
Potency (Es-2): inactive
Potency (HeLa): inactive
Potency (Hek293T): inactive
Potency (JEG-3): inactive
Potency (PA-1): inactive
Potency (SKOV3): inactive
Potency (Tov-21-G): inactive
Potency (Tov112D): inactive

CS(=O)(=O)Nc1ccc([N+](=O)[O-])cc1Oc1ccccc1
Potency (MKL-1): inactive
Potency (MKL-2): inactive and 14.8 µM (active)
Potency (UISO): inactive
Potency (WaGa): inactive
Potency (C33A): inactive
Potency (CAOV3): inactive
Potency (CASKI): inactive
Potency (Es-2): inactive
Potency (HeLa): inactive
Potency (Hek293T): inactive
Potency (JEG-3): inactive
Potency (OV90): inactive
Potency (PA-1): inactive
Potency (SKOV3): inactive
Potency (Tov-21-G): inactive
Potency (Tov112D): inactive
activity, negative = cell killing [1, 5]: 19.5% (inactive)
activity, negative = cell killing [1, 6]: -19.6% (inactive)
activity, negative = cell killing [1, 7]: -29.6% (inactive)
activity, negative = cell killing [1, 8]: -28.2% (inactive)
Potency (astro): inactive

CCCNCC(O)COc1ccccc1C(=O)CCc1ccccc1 (centres undefined)
Potency (MKL-1): inactive
Potency (MKL-2): inactive
Potency (UISO): inactive
Potency (WaGa): inactive
Potency (C33A): inactive
Potency (CAOV3): inactive
Potency (CASKI): inactive
Potency (Es-2): inactive
Potency (HeLa): inactive
Potency (Hek293T): inactive
Potency (JEG-3): inactive
Potency (PA-1): inactive
Potency (Tov-21-G): inactive
Potency (Tov112D): inactive
activity, negative = cell killing [1, 2]: 27.1% (inactive)
Potency ([1]; tumour line A): 7.08 µM (active)
Potency (astro): inactive

NC(=O)NO
Potency (MKL-1): inactive
Potency (MKL-2): inactive and 372 nM (active)
Potency (UISO): inactive and 4.69 µM (active)
Potency (WaGa): inactive
Potency (C33A): inactive
Potency (CAOV3): inactive
Potency (CASKI): inactive
Potency (Es-2): inactive
Potency (HeLa): inactive
Potency (Hek293T): inactive
Potency (JEG-3): inactive
Potency (OV90): inactive
Potency (PA-1): inactive
Potency (SKOV3): inactive
Potency (Tov-21-G): inactive
Potency (Tov112D): inactive
activity, negative = cell killing [1, 3]: -13.8% (inactive)
activity, negative = cell killing [1, 4]: -5.79% (inactive)
activity, negative = cell killing [1, 9]: -19.1% (inactive)
activity, negative = cell killing [1, 2]: -11.2% (inactive)
Potency (astro): inactive

COc1ccccc1OCCNCC(O)COc1cccc2[nH]c3ccccc3c12 (centres undefined)
Potency (MKL-1): inactive
Potency (MKL-2): 16.8 µM (active)
Potency (UISO): inactive
Potency (WaGa): inactive
Potency (C33A): inactive
Potency (CAOV3): inactive
Potency (Es-2): inactive
Potency (HeLa): inactive
Potency (PA-1): inactive
Potency (SKOV3): inactive
Potency (Tov-21-G): inactive
Potency (Tov112D): inactive
activity, negative = cell killing [1, 2]: 3.12% (inactive)
Potency ([1]; tumour line A): 11.2 µM (active)
Potency (astro): inactive

O=c1c(-c2ccc(O)cc2)coc2cc(O)cc(O)c12
Potency (MKL-1): inactive
Potency (MKL-2): inactive
Potency (UISO): inactive
Potency (WaGa): inactive and 26.6 µM (active)
Potency (C33A): inactive
Potency (CAOV3): inactive
Potency (Es-2): inactive
Potency (Hek293T): inactive
Potency (OV90): inactive
Potency (Tov-21-G): 3.98 µM (active)
activity, negative = cell killing [1, 2]: -25.8% (inactive)
Potency (astro): 10 µM (active)

COc1nc(C)nc(Cl)c1NC1=NCCN1
Potency (MKL-1): inactive
Potency (MKL-2): inactive
Potency (UISO): inactive
Potency (WaGa): inactive
Potency (C33A): inactive
Potency (CAOV3): inactive
Potency (CASKI): inactive
Potency (Es-2): inactive
Potency (HeLa): inactive
Potency (Hek293T): inactive
Potency (JEG-3): inactive
Potency (OV90): inactive
Potency (PA-1): inactive
Potency (SKOV3): inactive
Potency (Tov-21-G): inactive
Potency (Tov112D): inactive
activity, negative = cell killing [1, 5]: -9.78% (inactive)
activity, negative = cell killing [1, 6]: -2.98% (inactive)
activity, negative = cell killing [1, 7]: 12.8% (inactive)
activity, negative = cell killing [1, 8]: -26.5% (inactive)
Potency (astro): inactive

CC(C)NCC(O)COc1ccc(CCOCC2CC2)cc1 (centres undefined)
Potency (MKL-1): inactive
Potency (MKL-2): inactive
Potency (UISO): inactive
Potency (WaGa): inactive
Potency (C33A): inactive
Potency (CAOV3): inactive
Potency (CASKI): inactive
Potency (Es-2): inactive
Potency (HeLa): inactive
Potency (Hek293T): inactive
Potency (JEG-3): inactive
Potency (OV90): inactive
Potency (PA-1): inactive
Potency (SKOV3): inactive
Potency (Tov-21-G): inactive
Potency (Tov112D): inactive
activity, negative = cell killing [1, 3]: -17.4% (inactive)
activity, negative = cell killing [1, 4]: -21.3% (inactive)
activity, negative = cell killing [1, 2]: -27.5% (inactive)
Potency ([1]; tumour line A): 17.8 µM (active)
Potency (astro): inactive

CC(C)NCC(O)c1ccc(O)c(O)c1 (centres undefined)
Potency (MKL-1): 8.41 µM (active)
Potency (MKL-2): 7.43 µM (active) and 18.8 µM (active)
Potency (WaGa): 3.32 µM (active) and 18.8 µM (active)
Potency (C33A): inactive
Potency (CAOV3): inactive
Potency (CASKI): inactive
Potency (Es-2): inactive
Potency (HeLa): inactive
Potency (Hek293T): inactive
Potency (JEG-3): inactive
Potency (SKOV3): inactive
Potency (Tov-21-G): inactive
Potency (Tov112D): inactive
activity, negative = cell killing [1, 3]: -7.24% (inactive)
activity, negative = cell killing [1, 4]: 4.85% (inactive)
activity, negative = cell killing [1, 2]: 7.09% (inactive)
Potency (astro): inactive

NC(CO)C(=O)NNCc1ccc(O)c(O)c1O (centres undefined)
Potency (CASKI): inactive
Potency (Es-2): inactive
Potency (HeLa): inactive
Potency (Hek293T): inactive
Potency (JEG-3): inactive
Potency (OV90): inactive
Potency (Tov-21-G): inactive
Potency (Tov112D): inactive
activity, negative = cell killing [1, 3]: -5.28% (inactive)
activity, negative = cell killing [1, 4]: -22% (inactive)
activity, negative = cell killing [1, 9]: -18.9% (inactive)
activity, negative = cell killing [1, 2]: 12.3% (inactive)
Potency (astro): inactive

C[C@@H]1CC(=O)NN=C1c1ccc(NN=C(C#N)C#N)cc1
Potency (MKL-1): inactive
Potency (MKL-2): 8.41 µM (active) and 7.5 µM (active)
Potency (UISO): 21.1 µM (active)
Potency (WaGa): 23.7 µM (active) and inactive
Potency (C33A): inactive
Potency (CASKI): inactive
Potency (Es-2): inactive
Potency (HeLa): inactive
Potency (Hek293T): inactive
Potency (JEG-3): inactive
Potency (OV90): inactive
Potency (PA-1): inactive
Potency (SKOV3): inactive
Potency (Tov-21-G): inactive
Potency (Tov112D): inactive
activity, negative = cell killing [1, 3]: -23.8% (inactive)
activity, negative = cell killing [1, 2]: -26.3% (inactive)
Potency (astro): inactive
